Data on 40 sequences can be found in the OligoGym collection.
Note: reference of the scale not given here.

The target of the first assay is SEZ6L. As to the kind of experiment: pooled miR-30 sensor sort-seq; sequence = guide strand. The following applies: shRNA.
Sequence TCGGACGTGAACTCGATGCGGA yielded a sensor-assay potency score (higher = more potent) of -0.799.
On the same count and under the same terms, with TCGAGTGATCCACCTCTCCGGG the figure was -1; with TTGTCATGCAGCAACAGCCTCT, -0.492.
Same read-out and setting: under TAGACTGTCACGTTGTATGTGC stands 0.1; under TAGATGGTCAAGATGTCACTGT, -0.115; under TCCAGATACAATCTTCACCTTC, -0.983.
In the case of TTGGAGAAGCTCACACTGCAGA, the sensor-assay potency score (higher = more potent) was -0.466.
Same read-out and setting: with TTATAGGTCGGGTCGGATGTAG the figure was -0.637; with TGGATATCTAAGAAGATCCGTT, -0.621; with TGGAATAGTAGCGACATCTTGT, -0.571.

The next assay deals with SFRP4. Described as above. The note with it: shRNA.
As for TATGGATCTTTTACTAAGCTGA, the sensor-assay potency score (higher = more potent) is -0.661.
TTTACATCCACCACCGTTGTGA displayed a sensor-assay potency score (higher = more potent) of 0.315.
On the same count and under the same terms, with TTTTACACTTGCACCGATCGGG the figure was 0.497.
With TAGACAGGCAGCTCGTCGCAGG, the sensor-assay potency score (higher = more potent) is -0.454.
As to TTTTCTTCTTGTCCTGAACTGT, the sensor-assay potency score (higher = more potent) was -0.361.
The same measure, in the same setting: with TTTTCAAGAAGCATCATCCTTG the figure was 0.0999; with TTACTAAGCTGATCTCTCCATT, -0.515.
In turn, TTTACACTTGCACCGATCGGGG gave a sensor-assay potency score (higher = more potent) of -0.824.
On the same count and under the same terms, under TTGTCCTGAACTGTTCTCCGCT stands 0.199.
The same measure, in the same setting: with TTGGCATGAATAACATAGCTGT the figure was -0.164; with TATCCACTTAACATCCTCCGGG, 0.611.
For TTTACTAAGCTGATCTCTCCAT, the sensor-assay potency score (higher = more potent) was -0.0154.

For another assay, the target named is SFT2D2. The assay is described as above. The following applies: shRNA.
For the sequence TACAAAACTGTCCACCAGCTTC, the sensor-assay potency score (higher = more potent) was -0.963.
On the same count and under the same terms, with TTTATCCTGGTACTCCAGCTTA the figure was -0.866; with TTATCCTGGTACTCCAGCTTAA, -1.39.
For the sequence TGCAAAACACAACAGCACCATG, the sensor-assay potency score (higher = more potent) is -1.45.
Turning to AAGAGGTGTAGTCCCTTCCTGG, the sensor-assay potency score (higher = more potent) is -1.12.
Still for that read-out and setting: under TCAAACATTCGCTTCAGCTGTT stands 0.727.
Still for that read-out and setting: with TGATAGTTGCAATCAAACGAGT the figure was -0.692.
The same measure, in the same setting: with ATCACAAGCAACACATTGCTGC the figure was -0.583; with TATAGCAAAACACGCAATGAAG, -1.77.
TTAATGAAGATGCCTCAACAAC registered a sensor-assay potency score (higher = more potent) of -1.49.
The same measure, in the same setting: with TTGCAATCAAACGAGTAGGCTC the figure was -0.3.

The next assay addresses SFTA2. Described as above. The following applies: shRNA.
TTCAGTTGCAAAGTCATACCCG: the sensor-assay potency score (higher = more potent) is 0.378.
Still for that read-out and setting: under TCAGTTGCAAAGTCATACCCGG stands 0.0994.
Still for that read-out and setting: under TGGAGGGTGACGCTGGTCCCTG stands -1.43.
TGTCAGAAAAGACTCCTTCAGC yielded a sensor-assay potency score (higher = more potent) of -0.402.
Still for that read-out and setting: with ATGGTGTTGAGATCTTGCATGG the figure was -1.27; with TCAAGCAATTCCAGGAAGCTGG, -0.742.
The same measure, in the same setting: with TTTGTCAGAAAAGACTCCTTCA the figure was 0.111.
